{"source": "ChEMBL document CHEMBL3988442", "about": "“University of Dundee, Small-Polar-MMV Screening Library” (2021)", "note": "The whole screen tested about 48,000 compounds, of which about 13,000 (27%) showed an effect of 50% or more. Some of the results follow."}
{"test_system": "Wolbachia pipientis", "test": "Anti-Wolbachia Cell-Based Screen", "format": "functional", "design": "scale not given: in the data most compounds retested in dose-response had high values", "details": "5 µM", "units": {"Percent Effect": "%"}}
{"molecule": "Cc1ccccc1C(=O)N1CCOCC1CN(C)C.O=CO", "note": "(configuration not stated)", "Percent Effect": -21.7}
{"molecule": "O=C1N(Cc2ccc(F)c(F)c2)CCCC12CCN(C1CCCC1)C2", "note": "(configuration not stated)", "Percent Effect": 7.69}
{"molecule": "CCOCCC(=O)N1Cc2cnc(-c3ccccc3)nc2C1", "Percent Effect": -9.321}
{"molecule": "O=C(NC1CCCN(c2ccccc2Cl)C1)c1ccc(=O)[nH]n1", "note": "(configuration not stated)", "Percent Effect": 90.33}
{"molecule": "CCc1cnc(N2C[C@@H]3[C@@H](C(=O)NC(C)C)CCS(=O)(=O)[C@@H]3C2)nc1", "Percent Effect": -2.445}
{"molecule": "COc1ccc(CNc2cc(-c3nc(C)no3)ccn2)c(OC)c1", "Percent Effect": -6.518}
{"molecule": "COCCN1C(=O)CC(N2CCN(c3ccc(OC)cc3)CC2)C1=O", "note": "(configuration not stated)", "Percent Effect": 6.624}
{"molecule": "COC(=O)CCCn1ccnc1-c1ccc(OC)c(F)c1F", "Percent Effect": -8.612}
{"molecule": "O=C(c1nc(=O)[nH]c2ccccc12)N1CCCC(CC2CC2)(C(=O)O)C1", "note": "(configuration not stated)", "Percent Effect": -2.768}
{"molecule": "O=C(CCc1cccc(F)c1F)N1CCN(Cc2ccco2)CC1", "Percent Effect": 9.986}
{"molecule": "Cc1ccc2nc(C(=O)N3CCNC(=O)C3c3cccc(F)c3)cn2c1", "note": "(configuration not stated)", "Percent Effect": -1.772}
{"molecule": "Cc1ccc(-c2nc(CNC3CCc4ncnn4C3)no2)cc1", "note": "(configuration not stated)", "Percent Effect": 118.2}
{"molecule": "CCc1nc(CCNc2ncccc2C#N)sc1C", "Percent Effect": -8.813}
{"molecule": "CCN1CC(C(=O)N2CCN(c3nsc4ccccc34)CC2)CCC1=O", "note": "(configuration not stated)", "Percent Effect": 116.3}
{"molecule": "COC(=O)c1cccc(-c2c[nH]c(C)n2)c1", "Percent Effect": -9.245}
{"molecule": "Cc1cnc(NC2CCc3c(ccc(=O)n3C)C2)nc1", "note": "(configuration not stated)", "Percent Effect": 9.132}
{"molecule": "Cc1noc(C)c1CN1C[C@@H](C(=O)O)[C@H](c2ccccc2)C1", "Percent Effect": -10.93}
{"molecule": "COCCn1ccc2cc(NC(=O)COC)ccc21", "Percent Effect": 1.286}
{"molecule": "COc1cc(C(=O)N(C2CC2)C2CC(=O)NC2=O)ccc1C", "note": "(configuration not stated)", "Percent Effect": -10.25}
{"molecule": "Cc1cc(N(C)CCCn2cccn2)nc(N)n1", "Percent Effect": 93.8}
{"molecule": "c1ccc(-n2ncc(CNCC3CCCN3c3cccnn3)n2)cc1", "note": "(configuration not stated)", "Percent Effect": 8.726}
{"molecule": "CC(C)(C)CC(=O)NCC1CCCS1", "note": "(configuration not stated)", "Percent Effect": -1.096}
{"molecule": "CC(C)[C@H]1COC(=O)N1Cc1noc(-c2ccccc2)n1", "Percent Effect": -3.7}
{"molecule": "O=C(O)C1(n2ccc(-c3ccco3)n2)CCN(Cc2cccs2)CC1", "Percent Effect": 77.42}
{"molecule": "COc1ccc(NC(=O)c2ccc[nH]2)c(N2CCN(C(C)=O)CC2)n1", "Percent Effect": 6.635}
{"molecule": "NC(=O)NCC1CCCCN1C(=O)c1ccc(Br)s1", "note": "(configuration not stated)", "Percent Effect": 13.78}
{"molecule": "Cn1cc(C(=O)NC2CCCC2)c(-c2cccnc2)n1", "Percent Effect": 1.647}
{"molecule": "CC(C)N1CCc2c(c(COc3cccnc3)nn2CC2CC2)C1.O=C(O)C(F)(F)F.O=C(O)C(F)(F)F.O=C(O)C(F)(F)F", "Percent Effect": -5.827}
{"molecule": "Cn1cc(N2C(=O)CC[C@@H]3[C@H]2CCN3Cc2cccc(C#N)c2)cn1.O=C(O)C(F)(F)F.O=C(O)C(F)(F)F", "Percent Effect": 96.87}
{"molecule": "CCOCc1ncn2c1CN(C(=O)Nc1cccc(C)c1)CC2", "Percent Effect": -4.198}
{"molecule": "Cc1cc(C(=O)NCCN2CCCCC2C)nn1C(C)(C)C", "note": "(configuration not stated)", "Percent Effect": 107.2}
{"molecule": "Cc1ccc(-n2cc(C)cn2)c(NC(=O)NC2(C)CCOC2)c1", "note": "(configuration not stated)", "Percent Effect": 1.139}
{"molecule": "COCC(=O)NCC1Cn2nnc(-c3ccoc3)c2CO1", "note": "(configuration not stated)", "Percent Effect": -10}
{"molecule": "Cc1cc(C(=O)N2CCCC3(COCCN(c4ccccc4)C3)C2)[nH]n1", "note": "(configuration not stated)", "Percent Effect": -3.26}
{"molecule": "c1cc(-c2nnn3c2COC(CNCC2CCOCC2)C3)ccn1", "note": "(configuration not stated)", "Percent Effect": -54.53}
{"molecule": "CO[C@H]1CN(C(=O)c2ccc3oc(C)cc3c2)C[C@@]12CCCO2", "Percent Effect": 96.35}
{"molecule": "Cc1ncc(C(=O)N2CC(C(=O)N3CCCCCC3)C2)c(C)n1", "Percent Effect": 132.1}
{"molecule": "CN(C(=O)c1ccccc1F)[C@@H]1CC[C@@H](O)[C@@H]1O", "Percent Effect": 107.7}
{"molecule": "CCn1cnnc1CCNc1nc(C)cc(C)c1C#N", "Percent Effect": 126.1}
{"molecule": "CC(=O)N1CC(=O)N(c2ccccc2)CC12CCN(Cc1ccoc1)C2.O=C(O)C(F)(F)F", "note": "(configuration not stated)", "Percent Effect": 103.1}
{"molecule": "CCC(NC(=O)NCC(=O)Nc1ccc(F)cc1)c1ccncc1", "note": "(configuration not stated)", "Percent Effect": 13.9}
{"molecule": "O=C(c1ccnc(N2CCOC(c3ccc(Cl)cc3)C2)c1)N1CCCC1", "note": "(configuration not stated)", "Percent Effect": 5.063}
{"molecule": "CC(=O)N1CCOCC(Cc2ccc3c(ccn3C(C)=O)c2)C1", "note": "(configuration not stated)", "Percent Effect": 130}
{"molecule": "Cc1cccc(-c2nc(C)nn2CN2CCC3(CC2)OCCO3)c1", "Percent Effect": 0.3778}
{"molecule": "CNC(=O)[C@@]12CCCN(c3ncccn3)[C@@H]1CN(c1ncc(F)cn1)C2", "Percent Effect": 0.8573}
{"molecule": "Cn1cnc2c1C(COCC1CCOCC1)CN(C(=O)C1CC=CC1)C2.O=C(O)C(F)(F)F", "note": "(configuration not stated)", "Percent Effect": -7.237}
{"molecule": "CCc1nnc(C2Cc3ccccc3CN2Cc2nc(C3CC3)no2)o1", "note": "(configuration not stated)", "Percent Effect": -3.635}
{"molecule": "COCCN1CC[C@H]2CN(c3cc(OC)ncn3)C[C@@H]2C1=O.O=C(O)C(F)(F)F", "Percent Effect": -11.01}
{"molecule": "CCN(C1CCN(c2cccc(F)c2C(C)=O)CC1)S(C)(=O)=O", "Percent Effect": -1.557}
{"molecule": "Cc1nonc1CN(C)Cc1c[nH]nc1-c1ccc(F)cc1F", "Percent Effect": 1.804}
{"molecule": "N#Cc1ccc(CN2CCCCC2Cn2cncn2)c(F)c1", "note": "(configuration not stated)", "Percent Effect": -2.215}
{"molecule": "CN(C)[C@H]1CCN(c2ccnc(C(=O)NCc3ccco3)c2)C1", "Percent Effect": -12.58}
{"molecule": "Cc1ncc(C(=O)N2C[C@H](CO)C[C@H](CN3CCOCC3)C2)c(=O)[nH]1", "Percent Effect": -13.12}
{"molecule": "Cc1cccc(CN2C(=O)C[C@H]3[C@@H]2CCN3Cc2ccc(F)cc2)n1.O=C(O)C(F)(F)F.O=C(O)C(F)(F)F", "Percent Effect": 93.32}
{"molecule": "Cc1nccc([C@@H]2C[C@@H]3CCN(S(=O)(=O)C4CC4)C[C@H]3O2)n1", "Percent Effect": 103.3}
{"molecule": "Cc1cc(C)n(-c2cncc(N3CCN(C(=O)C(C)C)CC3)n2)n1", "Percent Effect": -1.845}
{"molecule": "COCCC(=O)N[C@H]1CN(c2nc(C)c3c(n2)CCCC3)C[C@@H]1C1CC1", "Percent Effect": 40.93}
{"molecule": "CC(=O)NC(C)C(=O)N(Cc1ccc(C)c(C)c1)C1CC1", "note": "(configuration not stated)", "Percent Effect": -3.122}
{"molecule": "CC(C)OCCS(=O)(=O)c1nccn1-c1cccc(F)c1", "Percent Effect": -15.74}
{"molecule": "O=C(COCC1CC1)N1CCCC(n2ccnc2)C1", "note": "(configuration not stated)", "Percent Effect": 8.162}
{"molecule": "CSc1nccn1-c1cccc(C(=O)NCCN2CCS(=O)(=O)CC2)c1", "Percent Effect": 100.7}
{"molecule": "Cn1ncc2c(=O)[nH]c(CN3CCCc4cc(F)ccc43)nc21", "Percent Effect": -1.731}
{"molecule": "Cc1nn(CC(=O)Nc2cccc(F)c2)c(N)c1C#N", "Percent Effect": -11.77}
{"molecule": "Cc1nc(C)n(C2CCCN(C(=O)CCOC(C)C)C2)n1", "note": "(configuration not stated)", "Percent Effect": 104.7}
{"molecule": "CNS(=O)(=O)CC1CCCN1C(=O)c1ccc(C)c(C)c1", "note": "(configuration not stated)", "Percent Effect": 1.148}
{"molecule": "COCCn1/c(=N\\C(=O)CN(C)S(C)(=O)=O)sc2cccc(F)c21", "Percent Effect": 0}
{"molecule": "CCOc1cc(C)nc(N2CCN(Cc3nccn3C)CC2)n1", "Percent Effect": 4.632}
{"molecule": "CC(C)CC(C)(CNC(=O)c1cnccn1)NC(=O)c1cnccn1", "note": "(configuration not stated)", "Percent Effect": 15.43}
{"molecule": "Cc1ccc([C@@H]2CN(C(=O)CCc3cc(Cl)no3)C[C@H]2N(C)C)cc1", "Percent Effect": -9.949}
{"molecule": "O=C(c1ccc(Cl)cc1)N1CCn2c(nn(-c3ccc(Cl)cc3)c2=O)C1", "Percent Effect": 107.9}
{"molecule": "Cc1cccc(CN2CCC(Cc3ccccc3F)CC2)n1", "Percent Effect": -1.449}
{"molecule": "CC(=O)NC1Cc2ccc(S(=O)(=O)NCCNc3ccccn3)cc2C1", "note": "(configuration not stated)", "Percent Effect": 74.28}
{"molecule": "CS(=O)(=O)N1CCN(Cc2cccs2)CC(C(N)=O)C1", "note": "(configuration not stated)", "Percent Effect": 99.35}
{"molecule": "CN(C)c1ccc(-c2cc(C(=O)O)cc(S(=O)(=O)NC3CC3)c2)cc1", "Percent Effect": -6.079}
{"molecule": "O=C(CN1CCNCC1)N1CC[C@@H](c2ccc3ccccc3c2)[C@H](O)C1", "Percent Effect": 6.521}
{"molecule": "Cc1cccnc1NC(=O)CNC(=O)c1ccccc1Cl", "Percent Effect": -60.17}
{"molecule": "Cc1cc(C(=O)N2CCCC(C)C2)ccc1NCC(=O)N1CCOCC1", "note": "(configuration not stated)", "Percent Effect": 106.6}
{"molecule": "CCc1[nH]c2c(CNC(=O)C3CCS(=O)(=O)CC3)cc(C)cc2c1C", "Percent Effect": -6.161}
{"molecule": "C[C@@H]1CN(S(=O)(=O)c2ccc(F)cc2Cl)C[C@]1(C)O", "Percent Effect": 2.252}
{"molecule": "Cn1nc(CN2CCCN(C3CCCC3)CC2)c2c(Cl)cccc21", "Percent Effect": 4.033}
{"molecule": "O=C(CC1CCCN1S(=O)(=O)N1CCCCC1)c1cccs1", "note": "(configuration not stated)", "Percent Effect": -4.447}
{"molecule": "COCc1cncc2c1CCN(C(=O)c1cccc(C#N)c1)C2.O=C(O)C(F)(F)F", "Percent Effect": 95.5}
{"molecule": "COCc1cc(O)nc(C2CCCN(Cc3cc(OC)ccc3F)C2)n1", "note": "(configuration not stated)", "Percent Effect": -12.81}
{"molecule": "COc1ccc(C(=O)N2C[C@@H](C)[C@@](C)(O)C2)cc1N1CCOCC1", "Percent Effect": -1.788}
{"molecule": "O=C(NCCOc1ccc2c(c1)OCO2)C1CC(=O)N(CC2CC2)C1", "note": "(configuration not stated)", "Percent Effect": 4.084}
{"molecule": "O=C1NCCN(CC2CC2)C12CCN(Cc1ccc3c(c1)OCO3)CC2", "Percent Effect": -10.73}
{"molecule": "COCCN1CCN(C(=O)c2ccncc2F)Cc2cccnc21", "Percent Effect": 4.379}
{"molecule": "CCc1nc(N)nc(N(C)Cc2nncn2CCOC)c1C", "Percent Effect": -4.118}
{"molecule": "CCOc1cc(C)c(-c2cc(N)[nH]n2)cc1OCC", "Percent Effect": 103.8}
{"molecule": "O=C(O)C(F)(F)F.c1cnc(N2CC3(CCN(CC4CCOC4)CC3)c3ccccc32)nc1", "note": "(configuration not stated)", "Percent Effect": -15.18}
{"molecule": "N#Cc1cccnc1NCc1ccc(S(=O)(=O)NCC2CCCO2)cc1", "note": "(configuration not stated)", "Percent Effect": 8.527}
{"molecule": "COCC1(NC(=O)C(c2ccc(F)cc2)N(C)C)CCCC1", "note": "(configuration not stated)", "Percent Effect": -2.374}
{"molecule": "O=C(C1SCCc2sccc21)N1CCN(C2CC2)C(=O)C1", "note": "(configuration not stated)", "Percent Effect": -5.096}
{"molecule": "CCN1N=C(C(=O)N2CCCC(c3nc(C)cs3)C2)CCC1=O", "note": "(configuration not stated)", "Percent Effect": 85.99}
{"molecule": "COc1ccc(CNC(=O)NCc2ccc(C)cc2)cn1", "Percent Effect": -5.418}
{"molecule": "Cc1cnn(CC2CCCCN2C(=O)c2ccc3nnc(C)n3c2)c1", "note": "(configuration not stated)", "Percent Effect": -9.496}
{"molecule": "CN1CC(=O)N(c2cccc(F)c2)CC12CCN(S(=O)(=O)C1CC1)C2.O=C(O)C(F)(F)F", "note": "(configuration not stated)", "Percent Effect": -1.497}
